# Source: PMC7862700, “An all-to-all approach to the identification of sequence-specific readers for epigenetic DNA modifications on cytosine”
# How the values were obtained:
# Assay in all cases: DAPPL (digital affinity profiling via proximity ligation, sequencing); 10 mM Tris-HCl pH 7.5, 50 mM NaCl, 1 mM DTT, 4% glycerol, room temperature, 30 min; GST-TFs on glutathione beads, 16-mer random dsDNA library, 0.1% formaldehyde crosslink after washing; high values mean tight binding
# FLI1 = molecular target: T1, FLI1 (Homo sapiens, UniProt Q01543 1-452); settings: protein: recombinant; tags: N-terminal GST; dsDNA, one strand shown
# T1 sequence: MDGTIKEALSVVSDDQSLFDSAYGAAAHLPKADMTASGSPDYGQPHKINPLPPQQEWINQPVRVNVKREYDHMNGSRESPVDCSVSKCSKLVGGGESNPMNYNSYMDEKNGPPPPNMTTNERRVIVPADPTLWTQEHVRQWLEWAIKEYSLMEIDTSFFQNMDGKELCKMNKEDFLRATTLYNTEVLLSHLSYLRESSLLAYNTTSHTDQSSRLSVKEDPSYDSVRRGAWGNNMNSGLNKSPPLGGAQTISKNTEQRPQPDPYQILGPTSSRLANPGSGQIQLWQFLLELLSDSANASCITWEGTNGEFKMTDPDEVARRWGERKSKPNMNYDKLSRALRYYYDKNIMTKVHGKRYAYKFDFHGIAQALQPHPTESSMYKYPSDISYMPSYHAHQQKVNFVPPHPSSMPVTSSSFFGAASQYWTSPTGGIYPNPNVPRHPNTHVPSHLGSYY
# How it was run: (§1)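 Human transcription factors were made in yeast as GST fusions, captured on glutathione beads and barcoded with DNA. With a tag-only sample included, the pool was incubated with 200 nmole of a random double-stranded 16-mer DNA library in Tris/NaCl/DTT/glycerol buffer at room temperature for 30 min, then crosslinked with 0.1% formaldehyde after washing, ligated by proximity, amplified and sequenced. For binding signal, each hexamer's read frequency for a factor is divided by its frequency for the tag-only sample.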
# ELK1 = molecular target: T2, ELK1 (Homo sapiens, UniProt P19419 1-428); settings: protein: recombinant; tags: N-terminal GST; dsDNA, one strand shown
# T2 sequence: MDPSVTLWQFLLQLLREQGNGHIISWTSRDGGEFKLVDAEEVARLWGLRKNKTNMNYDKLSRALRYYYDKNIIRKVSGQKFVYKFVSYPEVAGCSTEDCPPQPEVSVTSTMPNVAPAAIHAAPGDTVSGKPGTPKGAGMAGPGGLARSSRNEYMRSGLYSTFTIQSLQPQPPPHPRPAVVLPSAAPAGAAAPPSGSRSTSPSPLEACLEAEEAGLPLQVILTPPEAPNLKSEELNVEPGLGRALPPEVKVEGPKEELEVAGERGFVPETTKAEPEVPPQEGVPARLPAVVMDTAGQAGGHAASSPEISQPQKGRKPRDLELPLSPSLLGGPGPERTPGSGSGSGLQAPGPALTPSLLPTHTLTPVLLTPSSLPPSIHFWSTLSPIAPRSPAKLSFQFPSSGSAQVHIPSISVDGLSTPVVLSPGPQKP
# How it was run: as §1
# GABPA = molecular target: T3, GABPA (Homo sapiens, UniProt Q06546 1-454); settings: protein: recombinant; tags: N-terminal GST; dsDNA, one strand shown
# T3 sequence: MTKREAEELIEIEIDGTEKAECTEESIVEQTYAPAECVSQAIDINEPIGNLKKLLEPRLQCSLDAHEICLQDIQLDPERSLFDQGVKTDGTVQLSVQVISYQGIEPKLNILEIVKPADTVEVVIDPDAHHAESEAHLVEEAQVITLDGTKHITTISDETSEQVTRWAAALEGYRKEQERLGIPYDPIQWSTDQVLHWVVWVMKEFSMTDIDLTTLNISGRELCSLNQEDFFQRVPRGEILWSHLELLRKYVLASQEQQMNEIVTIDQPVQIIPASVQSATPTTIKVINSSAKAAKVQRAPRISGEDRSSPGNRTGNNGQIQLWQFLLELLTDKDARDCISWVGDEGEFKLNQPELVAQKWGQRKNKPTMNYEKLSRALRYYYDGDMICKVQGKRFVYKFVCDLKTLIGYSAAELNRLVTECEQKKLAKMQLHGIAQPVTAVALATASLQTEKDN
# How it was run: as §1
# ERG = molecular target: T4, ERG (Homo sapiens, UniProt P11308 1-479); settings: protein: recombinant; tags: N-terminal GST; dsDNA, one strand shown
# T4 sequence: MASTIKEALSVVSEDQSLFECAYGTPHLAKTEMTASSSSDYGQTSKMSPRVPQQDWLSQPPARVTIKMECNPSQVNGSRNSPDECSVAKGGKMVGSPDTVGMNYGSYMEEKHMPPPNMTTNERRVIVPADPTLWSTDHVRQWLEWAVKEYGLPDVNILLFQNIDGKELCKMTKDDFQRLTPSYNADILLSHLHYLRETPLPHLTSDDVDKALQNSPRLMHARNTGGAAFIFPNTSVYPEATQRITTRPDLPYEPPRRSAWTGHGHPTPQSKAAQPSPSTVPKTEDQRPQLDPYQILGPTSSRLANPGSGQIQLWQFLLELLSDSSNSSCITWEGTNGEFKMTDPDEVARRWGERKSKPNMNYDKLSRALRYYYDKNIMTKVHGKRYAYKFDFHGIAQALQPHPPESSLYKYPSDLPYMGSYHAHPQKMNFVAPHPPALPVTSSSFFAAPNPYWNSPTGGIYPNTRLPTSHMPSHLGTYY
# How it was run: as §1
# ELF1 = ELF1 (Homo sapiens, UniProt P32519 1-619); settings: protein: recombinant; tags: N-terminal GST; dsDNA, one strand shown
# How it was run: as §1
# EHF = molecular target: T5, EHF (Homo sapiens, UniProt Q9NZC4 1-300); settings: protein: recombinant; tags: N-terminal GST; dsDNA, one strand shown
# T5 sequence: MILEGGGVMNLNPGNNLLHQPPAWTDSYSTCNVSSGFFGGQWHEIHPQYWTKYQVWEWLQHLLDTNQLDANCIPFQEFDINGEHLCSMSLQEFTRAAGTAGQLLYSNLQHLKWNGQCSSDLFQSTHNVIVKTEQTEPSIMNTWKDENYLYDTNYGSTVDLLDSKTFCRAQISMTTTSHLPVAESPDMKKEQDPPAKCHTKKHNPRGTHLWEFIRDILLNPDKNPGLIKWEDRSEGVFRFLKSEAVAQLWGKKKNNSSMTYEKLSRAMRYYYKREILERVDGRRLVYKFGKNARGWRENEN
# How it was run: as §1
# SPI1 = SPI1 (Homo sapiens, UniProt P17947 1-270); settings: protein: recombinant; tags: N-terminal GST; dsDNA, one strand shown
# How it was run: as §1
# SPIB = SPIB (Homo sapiens, UniProt Q01892 1-262); settings: protein: recombinant; tags: N-terminal GST; dsDNA, one strand shown
# How it was run: as §1
# ELK3 = molecular target: T6, ELK3 (Homo sapiens, UniProt P41970 1-407); settings: protein: recombinant; tags: N-terminal GST; dsDNA, one strand shown
# T6 sequence: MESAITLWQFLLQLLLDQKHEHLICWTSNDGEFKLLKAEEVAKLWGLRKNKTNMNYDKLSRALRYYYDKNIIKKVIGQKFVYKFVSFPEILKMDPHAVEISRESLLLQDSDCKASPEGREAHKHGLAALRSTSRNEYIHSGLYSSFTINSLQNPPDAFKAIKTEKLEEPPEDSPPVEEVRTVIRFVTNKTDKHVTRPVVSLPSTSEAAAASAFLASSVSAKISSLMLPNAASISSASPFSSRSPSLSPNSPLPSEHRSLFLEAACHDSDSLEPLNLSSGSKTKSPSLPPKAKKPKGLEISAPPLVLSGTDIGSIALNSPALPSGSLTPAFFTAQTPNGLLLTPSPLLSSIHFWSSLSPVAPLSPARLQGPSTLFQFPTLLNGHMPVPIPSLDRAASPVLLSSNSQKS
# How it was run: as §1
# FEV = molecular target: T7, FEV (Homo sapiens, UniProt Q99581 1-238); settings: protein: recombinant; tags: N-terminal GST; dsDNA, one strand shown
# T7 sequence: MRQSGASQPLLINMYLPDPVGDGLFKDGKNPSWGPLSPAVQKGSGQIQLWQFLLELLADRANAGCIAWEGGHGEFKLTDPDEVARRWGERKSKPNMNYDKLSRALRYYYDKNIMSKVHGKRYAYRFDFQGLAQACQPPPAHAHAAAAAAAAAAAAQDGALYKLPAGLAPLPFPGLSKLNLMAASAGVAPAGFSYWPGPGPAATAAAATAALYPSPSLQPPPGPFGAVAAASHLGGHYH
# How it was run: as §1
# ETV5 = ETV5 (Homo sapiens, UniProt P41161 1-510); settings: protein: recombinant; tags: N-terminal GST; dsDNA, one strand shown
# How it was run: as §1
# HSF1 = HSF1 (Homo sapiens, UniProt Q00613 1-529); settings: protein: recombinant; tags: N-terminal GST; chain copies: 3; dsDNA, one strand shown
# How it was run: as §1
# SPIC = molecular target: T8, SPIC (Homo sapiens, UniProt Q8N5J4 1-248); settings: protein: recombinant; tags: N-terminal GST; dsDNA, one strand shown
# T8 sequence: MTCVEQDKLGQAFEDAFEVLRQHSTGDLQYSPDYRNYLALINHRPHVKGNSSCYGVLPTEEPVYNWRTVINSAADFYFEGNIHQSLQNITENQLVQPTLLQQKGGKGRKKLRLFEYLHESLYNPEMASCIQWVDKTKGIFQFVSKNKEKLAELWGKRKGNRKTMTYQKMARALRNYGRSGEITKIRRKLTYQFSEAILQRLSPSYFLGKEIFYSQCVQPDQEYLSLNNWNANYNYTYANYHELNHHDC
# How it was run: as §1
# ELF4 = ELF4 (Homo sapiens, UniProt Q99607 1-663); settings: protein: recombinant; tags: N-terminal GST; dsDNA, one strand shown
# How it was run: as §1
# ELK4 = molecular target: T9, ELK4 (Homo sapiens, UniProt P28324-2 1-405); settings: protein: recombinant; tags: N-terminal GST; dsDNA, one strand shown
# T9 sequence: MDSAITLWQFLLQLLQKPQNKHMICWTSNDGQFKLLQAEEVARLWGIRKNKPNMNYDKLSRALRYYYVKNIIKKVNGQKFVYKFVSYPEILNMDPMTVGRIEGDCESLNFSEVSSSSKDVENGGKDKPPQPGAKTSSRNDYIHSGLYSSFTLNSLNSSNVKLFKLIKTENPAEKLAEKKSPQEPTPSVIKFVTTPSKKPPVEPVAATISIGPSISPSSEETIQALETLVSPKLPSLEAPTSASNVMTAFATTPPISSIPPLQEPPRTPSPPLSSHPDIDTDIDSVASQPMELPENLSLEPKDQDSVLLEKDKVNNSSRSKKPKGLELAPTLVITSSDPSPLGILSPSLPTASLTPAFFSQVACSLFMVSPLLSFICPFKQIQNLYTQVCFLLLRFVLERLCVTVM
# How it was run: as §1
# ETV2 = molecular target: T10, ETV2 (Homo sapiens, UniProt O00321 1-342); settings: protein: recombinant; tags: N-terminal GST; dsDNA, one strand shown
# T10 sequence: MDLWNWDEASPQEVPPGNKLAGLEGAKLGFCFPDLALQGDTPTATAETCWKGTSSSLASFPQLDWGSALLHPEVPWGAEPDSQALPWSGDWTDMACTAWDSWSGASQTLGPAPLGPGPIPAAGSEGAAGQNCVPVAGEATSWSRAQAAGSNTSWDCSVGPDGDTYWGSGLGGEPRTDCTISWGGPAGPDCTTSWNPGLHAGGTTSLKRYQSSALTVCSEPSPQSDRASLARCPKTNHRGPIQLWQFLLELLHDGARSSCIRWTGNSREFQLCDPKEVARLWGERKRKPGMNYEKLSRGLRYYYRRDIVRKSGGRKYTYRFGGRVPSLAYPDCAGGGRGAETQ
# How it was run: as §1
# ELF3 = molecular target: T11, ELF3 (Homo sapiens, UniProt P78545 1-371); settings: protein: recombinant; tags: N-terminal GST; dsDNA, one strand shown
# T11 sequence: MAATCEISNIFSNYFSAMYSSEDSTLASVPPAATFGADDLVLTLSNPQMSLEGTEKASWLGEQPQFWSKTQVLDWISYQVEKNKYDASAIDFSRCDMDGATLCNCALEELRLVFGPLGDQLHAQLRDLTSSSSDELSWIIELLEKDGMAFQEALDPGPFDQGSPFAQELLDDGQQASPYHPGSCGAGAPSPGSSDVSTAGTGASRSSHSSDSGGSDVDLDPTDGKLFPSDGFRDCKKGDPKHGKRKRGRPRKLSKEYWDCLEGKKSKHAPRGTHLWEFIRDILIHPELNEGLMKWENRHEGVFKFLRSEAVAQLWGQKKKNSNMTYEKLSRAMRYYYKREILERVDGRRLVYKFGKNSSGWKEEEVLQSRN
# How it was run: as §1
# CRX = CRX (Homo sapiens, UniProt O43186 1-299); settings: protein: recombinant; tags: N-terminal GST; dsDNA, one strand shown
# How it was run: as §1
# ETV1 = ETV1 (Homo sapiens, UniProt P50549 1-477); settings: protein: recombinant; tags: N-terminal GST; dsDNA, one strand shown
# How it was run: as §1
# Chain of ETV1 (P50549 whole entry): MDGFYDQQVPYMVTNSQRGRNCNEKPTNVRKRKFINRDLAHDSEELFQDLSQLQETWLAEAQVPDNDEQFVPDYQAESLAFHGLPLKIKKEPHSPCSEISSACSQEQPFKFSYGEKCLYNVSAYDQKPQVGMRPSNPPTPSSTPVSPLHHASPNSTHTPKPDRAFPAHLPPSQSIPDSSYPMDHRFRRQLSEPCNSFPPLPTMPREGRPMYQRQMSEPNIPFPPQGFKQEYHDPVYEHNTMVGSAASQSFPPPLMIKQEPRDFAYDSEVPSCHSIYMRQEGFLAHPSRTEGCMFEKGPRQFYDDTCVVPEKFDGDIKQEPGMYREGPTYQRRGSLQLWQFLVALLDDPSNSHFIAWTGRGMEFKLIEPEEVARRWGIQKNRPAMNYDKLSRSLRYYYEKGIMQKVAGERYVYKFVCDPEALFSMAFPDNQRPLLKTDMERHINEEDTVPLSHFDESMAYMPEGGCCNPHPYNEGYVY
# Chain of SPIB (Q01892 whole entry): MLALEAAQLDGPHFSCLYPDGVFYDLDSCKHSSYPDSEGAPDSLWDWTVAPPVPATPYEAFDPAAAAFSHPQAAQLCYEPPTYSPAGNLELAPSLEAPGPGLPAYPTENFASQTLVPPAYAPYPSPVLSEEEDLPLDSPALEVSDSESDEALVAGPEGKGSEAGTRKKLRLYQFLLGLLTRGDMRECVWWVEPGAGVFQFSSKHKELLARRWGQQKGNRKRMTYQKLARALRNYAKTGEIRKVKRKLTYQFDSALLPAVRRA
# Chain of ETV5 (P41161 whole entry): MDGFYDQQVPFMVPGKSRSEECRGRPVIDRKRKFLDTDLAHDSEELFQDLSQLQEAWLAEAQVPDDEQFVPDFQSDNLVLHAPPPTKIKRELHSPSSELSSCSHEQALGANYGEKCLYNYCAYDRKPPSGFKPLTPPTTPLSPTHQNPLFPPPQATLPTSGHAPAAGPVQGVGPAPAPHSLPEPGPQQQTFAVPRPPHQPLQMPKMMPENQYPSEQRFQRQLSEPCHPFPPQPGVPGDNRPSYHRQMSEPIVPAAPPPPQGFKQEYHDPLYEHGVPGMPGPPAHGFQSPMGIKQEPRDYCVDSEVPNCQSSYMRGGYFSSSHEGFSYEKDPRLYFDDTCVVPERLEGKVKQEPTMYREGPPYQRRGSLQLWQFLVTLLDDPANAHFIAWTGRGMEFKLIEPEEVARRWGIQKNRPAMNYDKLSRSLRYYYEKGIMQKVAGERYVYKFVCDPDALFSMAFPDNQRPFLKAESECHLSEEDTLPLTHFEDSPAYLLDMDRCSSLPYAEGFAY
# Chain of CRX (O43186 whole entry): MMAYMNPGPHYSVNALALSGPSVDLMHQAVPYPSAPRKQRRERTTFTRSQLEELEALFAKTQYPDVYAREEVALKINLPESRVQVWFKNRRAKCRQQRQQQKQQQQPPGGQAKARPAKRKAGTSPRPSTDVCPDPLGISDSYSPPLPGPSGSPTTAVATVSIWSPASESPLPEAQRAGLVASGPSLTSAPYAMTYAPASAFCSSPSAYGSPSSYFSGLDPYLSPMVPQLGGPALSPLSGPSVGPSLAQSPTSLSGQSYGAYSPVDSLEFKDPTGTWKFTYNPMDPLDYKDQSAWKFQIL
# Chain of HSF1 (Q00613 whole entry): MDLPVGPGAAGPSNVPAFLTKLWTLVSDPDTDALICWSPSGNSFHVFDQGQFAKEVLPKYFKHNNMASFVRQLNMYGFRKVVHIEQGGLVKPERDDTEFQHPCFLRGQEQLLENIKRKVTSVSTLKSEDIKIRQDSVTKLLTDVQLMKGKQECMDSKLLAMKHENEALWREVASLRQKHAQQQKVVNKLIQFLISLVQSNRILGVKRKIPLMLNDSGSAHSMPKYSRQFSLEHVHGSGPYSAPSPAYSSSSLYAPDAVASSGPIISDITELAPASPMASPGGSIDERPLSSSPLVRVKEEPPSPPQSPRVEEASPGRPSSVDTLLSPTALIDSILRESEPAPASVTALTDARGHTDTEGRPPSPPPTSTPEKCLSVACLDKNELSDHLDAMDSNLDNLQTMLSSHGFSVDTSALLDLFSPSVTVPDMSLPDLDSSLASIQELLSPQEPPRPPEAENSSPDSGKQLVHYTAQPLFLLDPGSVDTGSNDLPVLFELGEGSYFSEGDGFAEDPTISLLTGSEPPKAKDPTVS
# Chain of ELF4 (Q99607 whole entry): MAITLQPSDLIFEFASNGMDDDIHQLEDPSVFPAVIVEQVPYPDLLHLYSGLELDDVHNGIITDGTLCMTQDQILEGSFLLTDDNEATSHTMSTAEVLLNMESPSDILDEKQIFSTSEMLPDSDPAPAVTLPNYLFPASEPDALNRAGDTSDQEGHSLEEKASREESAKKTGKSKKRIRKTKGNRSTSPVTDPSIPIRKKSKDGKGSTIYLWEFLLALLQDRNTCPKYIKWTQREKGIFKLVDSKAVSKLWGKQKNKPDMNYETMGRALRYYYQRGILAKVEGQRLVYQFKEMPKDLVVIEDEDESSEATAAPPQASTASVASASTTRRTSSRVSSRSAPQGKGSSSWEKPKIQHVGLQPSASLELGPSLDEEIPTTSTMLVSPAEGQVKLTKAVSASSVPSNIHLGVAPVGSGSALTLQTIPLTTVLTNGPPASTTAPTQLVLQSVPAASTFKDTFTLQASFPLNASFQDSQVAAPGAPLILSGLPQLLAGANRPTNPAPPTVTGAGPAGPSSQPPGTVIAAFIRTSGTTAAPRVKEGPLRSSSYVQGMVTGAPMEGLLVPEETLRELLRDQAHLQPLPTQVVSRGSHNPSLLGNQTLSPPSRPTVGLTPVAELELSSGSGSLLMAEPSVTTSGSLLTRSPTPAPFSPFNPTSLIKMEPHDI
# Chain of ELF1 (P32519 whole entry): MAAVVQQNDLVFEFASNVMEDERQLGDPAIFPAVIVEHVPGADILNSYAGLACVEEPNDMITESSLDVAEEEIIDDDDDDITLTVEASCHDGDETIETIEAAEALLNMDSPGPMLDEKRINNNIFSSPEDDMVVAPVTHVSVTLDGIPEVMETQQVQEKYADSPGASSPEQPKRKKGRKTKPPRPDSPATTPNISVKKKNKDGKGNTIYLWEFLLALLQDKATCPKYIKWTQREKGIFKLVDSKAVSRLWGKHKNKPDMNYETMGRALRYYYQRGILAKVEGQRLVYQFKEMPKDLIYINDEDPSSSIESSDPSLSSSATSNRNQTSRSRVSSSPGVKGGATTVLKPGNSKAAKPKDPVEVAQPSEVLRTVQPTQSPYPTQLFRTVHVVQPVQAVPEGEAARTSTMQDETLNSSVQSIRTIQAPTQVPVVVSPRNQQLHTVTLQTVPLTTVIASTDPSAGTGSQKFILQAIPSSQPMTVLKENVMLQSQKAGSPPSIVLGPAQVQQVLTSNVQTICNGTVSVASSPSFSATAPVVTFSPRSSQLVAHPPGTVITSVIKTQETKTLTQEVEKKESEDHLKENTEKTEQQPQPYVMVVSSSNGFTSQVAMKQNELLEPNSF
sequence,measurement,setting,value
CTCAAA,binding signal,FLI1,"1.2 fold enrichment (6-mer frequency, TF over GST control)"
same,binding signal,ELK1,"1.14 fold enrichment (6-mer frequency, TF over GST control)"
same,binding signal,GABPA,"1.16 fold enrichment (6-mer frequency, TF over GST control)"
same,binding signal,ERG,"1.13 fold enrichment (6-mer frequency, TF over GST control)"
same,binding signal,ELF1,"1.25 fold enrichment (6-mer frequency, TF over GST control)"
same,binding signal,EHF,"1.11 fold enrichment (6-mer frequency, TF over GST control)"
same,binding signal,SPI1,"1.29 fold enrichment (6-mer frequency, TF over GST control)"
same,binding signal,SPIB,"1.23 fold enrichment (6-mer frequency, TF over GST control)"
same,binding signal,ELK3,"1.15 fold enrichment (6-mer frequency, TF over GST control)"
same,binding signal,FEV,"1.28 fold enrichment (6-mer frequency, TF over GST control)"
same,binding signal,ETV5,"1.18 fold enrichment (6-mer frequency, TF over GST control)"
same,binding signal,HSF1,"1.24 fold enrichment (6-mer frequency, TF over GST control)"
same,binding signal,SPIC,"1.2 fold enrichment (6-mer frequency, TF over GST control)"
same,binding signal,ELF4,"1.18 fold enrichment (6-mer frequency, TF over GST control)"
same,binding signal,ELK4,"1.2 fold enrichment (6-mer frequency, TF over GST control)"
same,binding signal,ETV2,"1.16 fold enrichment (6-mer frequency, TF over GST control)"
same,binding signal,ELF3,"1.32 fold enrichment (6-mer frequency, TF over GST control)"
same,binding signal,CRX,"1.25 fold enrichment (6-mer frequency, TF over GST control)"
same,binding signal,ETV1,"1.2 fold enrichment (6-mer frequency, TF over GST control)"
